SW480 rerep: DNA re-replication induction in SW480 cells; SW480 DNA re-replication, Hoechst DNA content imaging, 48 h; Potency, µM (titrated, usually from 46.1 µM), for the others: top-dose re-replication activation, hits mostly activators; actives 1.8% (n = 340,000); note: % of control where 0% means no effect; nearly all actives have a fitted effect of over 55% in size
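SW480 cells exposed to compounds for 48 hr at 37 C, 5% CO2, then Hoechst-stained 40 min. Nuclear DNA content imaged by fluorescence scanning (405 nm excitation, 500-530 nm emission); re-replication scored as increased high-intensity nuclei.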
ELG1 DNA repair: inhibitors of ELG1-dependent DNA repair in HEK293T cells. actives 2.3% (n = 330,000). Potency, µM (doses to about 46.1 µM), for the others: top-dose activity change, negative = inhibition, most hits filed as inhibitors. HEK293T ELG1-luciferase reporter, luminescence, 16 h; DNA damage induced by 5-fluorouridine. AID 504467; note: % is set by controls: 0 for no effect and ±100 for the full control effect; nearly all actives have a fitted effect of over 55% in size
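In this reporter screen, reduction of luminescence relative to DMSO vehicle indicated activity. Compounds and 5-fluorouridine were added together to 2,000 cells per well, incubated for 16 hr at 37 °C, then developed with ONE-Glo.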
RORg inh: inhibitors of mouse ROR gamma transcriptional activity | P51450 | Drosophila S2 Gal4-RORgamma UAS-luciferase reporter, 20 h | Potency, µM (titrated, usually from 53.6 µM), inactives show at the top dose activity change, negative = inhibition, hits mostly inhibitors | actives 5.4% (n = 310,000); note: % is set by controls: 0 for no effect and ±100 for the full control effect; nearly all actives have a fitted effect of over 60% in size
Target sequence (P51450 whole entry, looked up, the tested form may be a part): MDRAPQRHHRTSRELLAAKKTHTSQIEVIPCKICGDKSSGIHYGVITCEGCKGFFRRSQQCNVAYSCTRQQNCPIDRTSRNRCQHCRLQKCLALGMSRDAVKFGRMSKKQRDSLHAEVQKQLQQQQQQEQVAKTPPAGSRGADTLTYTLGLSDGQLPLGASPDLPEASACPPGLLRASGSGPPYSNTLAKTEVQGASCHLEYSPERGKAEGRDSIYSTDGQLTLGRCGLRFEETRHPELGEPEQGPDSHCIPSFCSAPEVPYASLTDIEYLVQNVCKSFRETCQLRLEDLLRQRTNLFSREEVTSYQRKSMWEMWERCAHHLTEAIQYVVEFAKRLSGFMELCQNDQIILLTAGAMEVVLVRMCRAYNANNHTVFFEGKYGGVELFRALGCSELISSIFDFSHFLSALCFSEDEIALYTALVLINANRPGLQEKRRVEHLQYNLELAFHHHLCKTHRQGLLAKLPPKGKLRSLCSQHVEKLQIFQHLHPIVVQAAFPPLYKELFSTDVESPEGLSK
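Drosophila S2 cells stably expressing Gal4-DBD/mouse RORγ fusion under metallothionein promoter plus UAS-luciferase; compound 1 h, then 700 uM CuSO4 induction for 20 h at ambient temperature; inhibition read as reduced luminescence.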
MCF10A rerep: inducers of DNA re-replication in MCF 10A breast cells. MCF 10A DNA re-replication, Hoechst nuclear intensity, 48 h. Potency, µM (titrated, usually from 46.1 µM), for the others: at the top dose activity, positive = re-replication, usual class: activators. actives 2.9% (n = 350,000); note: % of control where 0% means no effect; nearly all actives have a fitted effect of over 50% in size
Gal4-VP16 FLuc: counter-screen for ROR gamma inhibitors: Gal4-VP16 reporter; Drosophila S2 Gal4-VP16 UAS-luciferase, luminescence, 20 h; Potency, µM (top dose mostly 53.6 µM), for the others: top-dose activity, negative = inhibition, usual class: inhibitors; actives 3.5% (n = 310,000); AID 2546;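 note: Gal4-VP16 expression switched on by copper sulfate through the metallothionein promoter; % is set by controls: 0 for no effect and ±100 for the full control effect; nearly all actives have a fitted effect of over 50% in size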
Active calls of the source: *; ? = inconclusive; / = no result shown; [ ] = another dose, or the depositor's remark. This is a sample that favours compounds with a hit; in the whole collection about 10% have one here. Calls come from the whole dose curve; as a rule, active = well fitted curve in the direction sought with a large enough effect; inconclusive = small, poorly fitted or top-dose-only effect, or another doubt; inactive = no such curve, though single readings can be large; an effect the other way counts as inactive or inconclusive. Potency is the fitted concentration of half-maximal effect.

SMILES	SW480 rerep	ELG1 DNA repair	RORg inh	MCF10A rerep	Gal4-VP16 FLuc
Cn1c(CSc2nc3ccccc3s2)nnc1SCC(=O)NCCCN1CCOCC1	-4%	-7%	-19%	-4%	-4%
CCCN1CNC(=S)N(c2ccccc2OCC)C1	-23%	0%	10µM*	0%	?
Cc1ccc(S(=O)(=O)N2CCc3ccccc3C2)cc1	-5%	-1%	3%	-5%	-4%
CC1(C)CC(=O)C(C(=S)Nc2ccccc2)=C(NC2CC(C)(C)NC(C)(C)C2)C1	-15%	-8%	10%	-2%	6%
CCOC(=O)c1cc2c(=O)n3ccccc3nc2n(CCOC)c1=NC(=O)C(C)(C)C	?	26%	28%	27%	2%
O=C(c1cc(-c2ccncc2)nc2ccc(Br)cc12)N1CCN(Cc2ccc3c(c2)OCO3)CC1	-1%	?	5%	?	-2%
Cc1c(NC(=O)c2ccc(CC(C)C)o2)c(=O)n(-c2ccccc2)n1C	-3%	7%	21%	0%	2%
Cc1cnn(CCC(=O)NNC(=S)Nc2cccc(Cl)c2)c1	6.5µM*	?	0.35µM*	0%	?
Cc1ccc(NC(=O)c2cc(Cl)nc3ccccc23)cc1	-13%	-8%	3%	2%	2%
CCN(Cc1ccccc1)S(=O)(=O)c1ccc(C(=O)N(CCCN(C)C)c2nc3c(C)c(C)ccc3s2)cc1	6.5µM*	?	/	16µM*	/
COc1cc(/C=N/NC(=O)c2ccc(COc3cc(C)ccc3C(C)C)cc2)cc(OC)c1O	8%	5%	?	?	16µM*
O=C(c1ccccc1-n1cccn1)N1CCc2c([nH]c3ccccc23)C1c1ccccn1 (centres undefined)	-37%	?	16%	-5%	?
COc1ccc(C(=O)C2CCCN(S(=O)(=O)c3ccccc3F)C2)c(C)c1 (centres undefined)	?	?	?	3%	0%
COc1ccc(CCNC(=S)Nc2ccccc2)cc1	-1%	?	2µM*	4%	7.1µM*
CCCCn1c(SCC(=O)Nc2ccc(OC)cc2)nc2ccc(N3CCOCC3)cc2c1=O	-6%	?	?	24%	10µM*
O=C(Nc1cc(S(=O)(=O)N2CCOCC2)ccc1N1CCOCC1)c1ccc([N+](=O)[O-])s1	?	21µM*	/	?	/
CC(C)Cn1c(N)c(C(=O)COC(=O)c2ccncc2)c(=O)n(C)c1=O	-2%	?	22%	-2%	-1%
CCC(=NC)C1=C(O)CC(c2ccccc2)CC1=O (centres undefined)	-6%	17%	20%	-1%	6%
Cc1cc(C)nc(NC2=N[C@@H]3CCCC[C@H]3N2C(=O)Nc2cc(Cl)cc(Cl)c2)n1	-1%	/	/	1%	/
Cc1ccc(C(=O)N2CCN(c3ccc(NC(=O)c4cccs4)cc3)CC2)cc1	-1%	9.2µM*	8%	2%	-1%
CN(CC(=O)Nc1ccc(F)cc1)C(=O)COC(=O)CNC(=O)c1sc2ccccc2c1Cl	-6%	-2%	/	5%	/
CC(=O)OCC1O[C@@H](O[C@@H]2C[C@H]3C(C)(C)[C@H](OC(C)=O)CC[C@]3(C)[C@H]3CC[C@]45C[C@]4(CC[C@H]5[C@@H](C)C[C@@H](O)[C@H](O)C(C)(C)O)[C@@]32C)[C@H](O)[C@@H](O)[C@@H]1O (some centres undefined)	21µM*	?	0.89µM*	7.3µM*	3.2µM*
COc1cc(OC)c(C#N)c(S(=O)(=O)Cc2ccccc2)c1	-7%	-4%	3%	2%	0%
Cc1nn(Cc2ccc(F)cc2)c2sc(C(=O)Nc3nccs3)cc12	1%	?	11µM*	?	?
COc1ccccc1NC(=O)Cc1nnc(SCC(=O)Nc2nccs2)n1C	-11%	-2%	-31%	-4%	7%
CCOC(=O)c1sc(NC(=O)c2cc(-c3ccccc3)nc3ccccc23)c(C#N)c1C	0%	?	?	2.6µM*	?
COc1ccc(OC)c(NC(=S)NC(=O)c2ccc(Br)o2)c1	21%	?	4µM*	0%	?
OC/C=C/c1ccccc1	2%	/	8%[10 µM]	1%	-1%
O=C(CSc1cccc(C(F)(F)F)c1)Nc1cc(S(=O)(=O)N2CCCC2)ccc1Cl	9%	-18%	?	16%	-7%
O=C(N/N=C/c1ccc(O)cc1)c1cc(C23CC4CC(CC(C4)C2)C3)[nH]n1	-18%	-25%	2%	?	-7%
